# Results as given in PubChem BioAssay (NCI).
# “And” between values parts separate entries of the source, which are not always exact repeats. Identical values can stand only once. About 79,000 compounds went through this panel and 15% of them were active in at least one assay; those are over-represented in the sample as a whole. Some structures have more than one record in an assay (separate samples or runs), and their calls can disagree. The source made the active and inactive calls. No stated cut-off is given here; in the data, active means growth inhibition above about 70%; inactive means the rest.
# Assay: NCI Yeast Anticancer Drug Screen. Data for the bub3 strain (AID 167)
# Details: S. cerevisiae bub3 mutant strain, at 50.0 µM (retest, dose inferred, filed as 5.0), stronger effect = higher value
# In short: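 Mutant yeast screening strain plus compound; vehicle-treated cultures serve as the 0% inhibition reference.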
row,SMILES,growth inhibition
1,CN(C)c1ccc(C2CC(C)(O)Oc3cc4c(cc32)OCO4)cc1 (stereo not drawn),79% (active)
2,O=P(NC1CCCCC1)(OCc1ccccc1)OCc1ccccc1,2% (inactive)
3,COc1oc(C(=O)NC2CCCCC2)c(-c2ccc(Cl)cc2)c1S(=O)(=O)c1ccccc1,88% (active)
4,C[Si](C)(C)/C=C/CCNC(C#N)c1ccccc1 (stereo not drawn),95% (active)
5,CCOc1ccc(NC(=O)C2=C(C)NC(C)=C(C(=O)Nc3ccc(OCC)cc3)C2c2cccc([N+](=O)[O-])c2)cc1,97% (active)
6,CN(C)CCOC1(Cc2ccc(F)cc2)CCC(C(C)(C)C)CC1 (stereo not drawn),56% (inactive) and 99% (active)
7,CC1(C)CC(=O)C(/C=N/c2nc(-c3ccccc3)cs2)=C(O)C1,19% (inactive)
8,CC(=O)Nc1ccc2c(c1)Cc1cc(N=C3C=CC(=O)O3)ccc1-2,99% (active)
9,O=C1C=C(Cl)C(=O)C(c2ccc(Cl)cc2)=C1,98% (active)
10,CNCCCNc1c2ccccc2nc2cccc([N+](=O)[O-])c12,96% (active)
11,CCCCCCCCCCCC(O)S(=O)(=O)O (stereo not drawn),59% (inactive)
12,CC(C)OC(=O)c1ccc(CCc2cc(O)c(Br)cc2O)cc1,91% (active)
13,CCc1cc(O)c(Cl)c(C)c1Cl,49% (inactive)
14,C(=Nc1ccc(-c2cc(-c3ccccc3)nc3ccc4ccccc4c23)cc1)c1ccccc1,89% (active)
15,CSc1nc(C)c(CCOC(C)=O)c(N=P(c2ccccc2)(c2ccccc2)c2ccccc2)n1,93% (active)
16,CS(=O)(=O)SCc1ccc([N+](=O)[O-])cc1,94% (active)
17,COC1=C(OC)C(=O)C(Sc2ccc3ccccc3c2)=CC1=O,79% (active)
18,COc1nc2c(c(=O)n1C)N=C(c1ccccc1)[C@H](C(CC(=O)c1ccccc1)c1ccccc1)C(c1ccccc1)N2 (stereo partly drawn),23% (inactive)
19,Cc1cc(-c2cc(C)c(O)c(C(C)(C)C)c2)cc(C(C)(C)C)c1O,52% (inactive) and 93% (active)
20,Nc1cc(N)c(N=Nc2cccc3c(S(=O)(=O)O)cccc23)cc1N=Nc1cc([N+](=O)[O-])ccc1O,79% (active)

row,SMILES,growth inhibition
1,Nc1ccc(F)cc1S,99% (active)
2,Brc1ccccc1-c1ncc(-c2ccccc2)o1,82% (active)
3,COc1cc(C2SCC(=O)N2c2ccc(-c3ccc(-n4c(-c5ccccc5)nc5ccccc5c4=O)cc3)cc2)ccc1O (stereo not drawn),69% (inactive)
4,Nc1ncnc2c1ncn2C1OC(CO)CC1O (stereo not drawn),92% (active)
5,COc1cc(CSc2ccc(O)cc2)cc(O)c1O,14% (inactive)
6,CCOC(=O)C1N=[N+](c2ccccc2)C(=O)/C1=C\n1c(=S)[nH]c2ccc([N+](=O)[O-])cc21 (stereo not drawn),99% (active)
7,CNC(=O)OCc1c(COC(=O)NC)c2n(c1C)-c1ccc(OC)cc1CCC2,100% (active)
8,O=C(NNc1ccccc1)c1ccc(Cl)c(Cl)c1,13% (inactive)
9,Cc1ccc(CC2(OCCN(C)C)CCC(C(C)(C)C)CC2)cc1 (stereo not drawn),99% (active)
10,C[C@]12CC[C@H](O)CC1=CC[C@@H]1C2CC[C@]2(C)C(=O)NC(=O)CC12 (stereo partly drawn),90% (active)
11,CCCC/C=C/C(C)(C(=O)OCC)C(=O)OCC,12% (inactive)
12,CCc1c(Cl)c(C)cc(O)c1Cl,53% (inactive)
13,O=C(/C=C(/c1ccccc1)N1CCCCC1)c1ccccc1,99% (active)
14,CCCC(=O)Oc1ccc(/C=N/NC(N)=S)nc1,-14% (inactive)
15,CCc1nc2ccc(NCCN(C)C)c3c(=O)c4ccccc4n1c23,32% (inactive)
16,Cc1sc2ccc3ccccc3c2[n+]1C,44% (inactive) and 36% (inactive)
17,COc1c(O)c(C=O)c(Br)c(C=O)c1O,98% (active)
18,Cc1ccc(Cl)cc1NC(=O)OCCN(C)C(=O)Nc1cc(Cl)ccc1C,56% (inactive)
19,Cc1nc2ccccc2nc1NNc1ccccc1,44% (inactive)

# Same assay, conditions: S. cerevisiae bub3 mutant strain, at 50.0 µM, stronger effect = higher value
row,SMILES,growth inhibition
1,CN(C)c1ccc(C2CC(C)(O)Oc3cc4c(cc32)OCO4)cc1 (stereo not drawn),27.9% (inactive)
2,O=P(NC1CCCCC1)(OCc1ccccc1)OCc1ccccc1,7.8% (inactive)
3,COc1oc(C(=O)NC2CCCCC2)c(-c2ccc(Cl)cc2)c1S(=O)(=O)c1ccccc1,72.5% (active)
4,C[Si](C)(C)/C=C/CCNC(C#N)c1ccccc1 (stereo not drawn),90.1% (active)
5,CCOc1ccc(NC(=O)C2=C(C)NC(C)=C(C(=O)Nc3ccc(OCC)cc3)C2c2cccc([N+](=O)[O-])c2)cc1,41% (inactive)
6,CN(C)CCOC1(Cc2ccc(F)cc2)CCC(C(C)(C)C)CC1 (stereo not drawn),46.3% (inactive) and 99.2% (active)
7,CC1(C)CC(=O)C(/C=N/c2nc(-c3ccccc3)cs2)=C(O)C1,75.1% (active)
8,CC(=O)Nc1ccc2c(c1)Cc1cc(N=C3C=CC(=O)O3)ccc1-2,29.5% (inactive)
9,O=C1C=C(Cl)C(=O)C(c2ccc(Cl)cc2)=C1,91.8% (active)
10,CNCCCNc1c2ccccc2nc2cccc([N+](=O)[O-])c12,85.8% (active)
11,CCCCCCCCCCCC(O)S(=O)(=O)O (stereo not drawn),7.55% (inactive)
12,CC(C)OC(=O)c1ccc(CCc2cc(O)c(Br)cc2O)cc1,88.9% (active)
13,CCc1cc(O)c(Cl)c(C)c1Cl,69.5% (inactive)
14,C(=Nc1ccc(-c2cc(-c3ccccc3)nc3ccc4ccccc4c23)cc1)c1ccccc1,50.8% (inactive)
15,CSc1nc(C)c(CCOC(C)=O)c(N=P(c2ccccc2)(c2ccccc2)c2ccccc2)n1,95.6% (active)
16,CS(=O)(=O)SCc1ccc([N+](=O)[O-])cc1,98.8% (active)
17,COC1=C(OC)C(=O)C(Sc2ccc3ccccc3c2)=CC1=O,91.2% (active)
18,COc1nc2c(c(=O)n1C)N=C(c1ccccc1)[C@H](C(CC(=O)c1ccccc1)c1ccccc1)C(c1ccccc1)N2 (stereo partly drawn),36.4% (inactive)
19,Cc1cc(-c2cc(C)c(O)c(C(C)(C)C)c2)cc(C(C)(C)C)c1O,70.2% (active) and 37.4% (inactive)
20,Nc1cc(N)c(N=Nc2cccc3c(S(=O)(=O)O)cccc23)cc1N=Nc1cc([N+](=O)[O-])ccc1O,70.8% (active)

row,SMILES,growth inhibition
1,Nc1ccc(F)cc1S,87.5% (active)
2,Brc1ccccc1-c1ncc(-c2ccccc2)o1,71.2% (active)
3,COc1cc(C2SCC(=O)N2c2ccc(-c3ccc(-n4c(-c5ccccc5)nc5ccccc5c4=O)cc3)cc2)ccc1O (stereo not drawn),82.3% (active)
4,Nc1ncnc2c1ncn2C1OC(CO)CC1O (stereo not drawn),89.3% (active) and -3.15% (inactive) and 83% (active)
5,COc1cc(CSc2ccc(O)cc2)cc(O)c1O,61.2% (inactive)
6,CCOC(=O)C1N=[N+](c2ccccc2)C(=O)/C1=C\n1c(=S)[nH]c2ccc([N+](=O)[O-])cc21 (stereo not drawn),20.8% (inactive)
7,CNC(=O)OCc1c(COC(=O)NC)c2n(c1C)-c1ccc(OC)cc1CCC2,87.2% (active)
8,O=C(NNc1ccccc1)c1ccc(Cl)c(Cl)c1,30.3% (inactive)
9,Cc1ccc(CC2(OCCN(C)C)CCC(C(C)(C)C)CC2)cc1 (stereo not drawn),87.5% (active) and 99.2% (active)
10,C[C@]12CC[C@H](O)CC1=CC[C@@H]1C2CC[C@]2(C)C(=O)NC(=O)CC12 (stereo partly drawn),80% (active)
11,CCCC/C=C/C(C)(C(=O)OCC)C(=O)OCC,67.8% (inactive)
12,CCc1c(Cl)c(C)cc(O)c1Cl,92.6% (active)
13,O=C(/C=C(/c1ccccc1)N1CCCCC1)c1ccccc1,54.8% (inactive)
14,CCCC(=O)Oc1ccc(/C=N/NC(N)=S)nc1,0.95% (inactive)
15,CCc1nc2ccc(NCCN(C)C)c3c(=O)c4ccccc4n1c23,-4.2% (inactive)
16,Cc1sc2ccc3ccccc3c2[n+]1C,86.6% (active) and 89.3% (active)
17,COc1c(O)c(C=O)c(Br)c(C=O)c1O,98.9% (active)
18,Cc1ccc(Cl)cc1NC(=O)OCCN(C)C(=O)Nc1cc(Cl)ccc1C,46.9% (inactive)
19,Cc1nc2ccccc2nc1NNc1ccccc1,74% (active)
